The structures appear in SMILES notation. This is part of a sample that, as a whole, favours compounds with a hit. Of some 83,000 tested, about 20% had one in any assay.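 Each cell line was grown in a 96-well plate and treated with one concentration of compound for 48 hours. Values below 10 were considered active.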 A number with no mark means an inactive call. The source made the active and inactive calls.

The subject of the experiment is SN12C renal. The experiment in a line: NCI-60 one-dose screen, 48 h (100 = growth as untreated, 0 = no growth, -100 = all killed). The following applies: 10 µM. As to the method: Growth inhibition of the SN12C human tumor cell line is measured as a screen for anti-cancer activity. Cells are grown in 96 well plates and exposed to the test compound for 48 hours. Compounds are tested at a single concentration, which is 10^-5 M for most compounds. The reported endpoint is percent growth (GI% or GIPRCNT), where numbers from 0 - 100% represent growth inhibition, and numbers from -100% - 0 represent cell death. For example, a value of 40 represents 60% growth inhibition. A value of 0 means no net growth occurred over the course of the experiment. A value of -40 indicates 40% of cells at the beginning of the experiment died by the end of the experiment. A value of -100 means all cells are dead at the end of the experiment.
NCI-60 Human Tumor Cell Lines Screen was performed using the standard one-dose NCI protocol, which is described in more detail at https://dtp.cancer.gov/discovery_development/nci-60/default.htm.
Compounds with GIPRCNT values below 10 were considered active. Activity score was based on GIPRCNT using the following formula: […]
Score is 0 for GIPRCNT values of 100 or above, 50 for GIPRCNT values of 0, and 100 for GIPRCNT values of -100.
Consider `COc1ccc(/C(=C/c2cc(OC)c(OC)cc2[N+](=O)[O-])C(=O)O)cc1`, for which the growth is 104%.

Take `COc1ccc(S(=O)(=O)Nc2cc(/C=C\c3cc(OC)c(OC)c(OC)c3)ccc2OC)cc1`: the growth was 15.6%.

Turning to `O=C(/C=C/c1nnc2n(Cc3ccccc3)c(=O)c3c4c(sc3n12)CCCC4)c1ccccc1`, the growth was 96.7%.

On to `CCOC(=O)C1=C(Nc2ccc(OC)cc2)C(N)=NC1=N`, for which the growth is 57%.

With `Cc1cc(OI)c(C(C)C)cc1-c1cc(C(C)C)c(OI)cc1C`, the growth is 101%.

As for `COc1cccc(C(=O)NNc2nc(N3CCN(C4CCCCC4)CC3)nc(N3CCN(C(c4ccccc4)c4ccccc4)CC3)n2)c1`, the growth was 51.8%.

`CC(Oc1ccc(Cl)cc1)c1ccccc1` (stereo not given): the growth was 98.1%.

Regarding `COC(=O)C1(C(=O)OC)C2C(=O)C3C(C21)C3(C(=O)OC(C)(C)C)C(=O)OC(C)(C)C` (stereo not given), the growth was 107%.

For `COc1ccc(C(C)=O)cc1N1C(=O)C2C(C1=O)C1(c3ccccc3)C(=O)C2(c2ccccc2)C(c2ccc(C)cc2)=C1c1ccc(C)cc1` (stereo not given), the growth is 26.2%.

`CN(C)c1ccc2cc(-c3cc4c(oc3=O)-c3ccccc3OC4O)c(=O)oc2c1` (stereo not given): the growth was 57.9%.

On to `O=C(OCC1OC(n2cc(C(F)(F)F)c(=O)[nH]c2=O)CC1OC(=O)c1ccc([N+](=O)[O-])cc1)c1ccc([N+](=O)[O-])cc1` (stereo not given), for which the growth was 43.4%.

Regarding `CC(C)/C(=N/O)c1ccccc1`, the growth is 102%.

On to `CC1(C)CC(=O)c2c(nc3ccc(Cl)cc3c2-c2ccccc2)C1`, for which the growth was 92.5%.

Regarding `COc1cc2c3c(cccc3c1)C(=O)N(CCN1CCCC1)C2=O`, the growth was 29.7%.

`COc1cc(C2C=C(c3ccc(Cl)c(Cl)c3)N=C3SC(C)=CN32)cc(OC)c1OC` (stereo not given): the growth was 92.3%.

Take `COc1cccc(C(=O)NNc2nc(N3CCOCC3)nc(N3CCN(C(c4ccccc4)c4ccccc4)CC3)n2)c1`: the growth is 75.3%.

As to `COc1ccc(Nc2ccnc(N3CCN(c4ccnc5cc(Cl)ccc45)CC3)n2)cc1`, the growth was 14.1%.

Regarding `O=C(NNc1nc(N2CCCC2)nc(N2CCCC2)n1)c1ccccc1`, the growth is 100%.

In the case of `COc1cc(-c2c(C#N)c(N)n3c(nc4ccccc43)c2C#N)cc(Br)c1OC`, the growth is 40.1%.

With `COc1cc(C2CC(=O)Nc3c2c(C)nn3-c2nc3ccccc3[nH]2)cc(OC)c1O` (stereo not given), the growth was 81.2%.

On to `O=CNc1c(Cl)cc2c(c1Cl)Cc1cc([N+](=O)[O-])ccc1-2`, for which the growth is 80.6%.

In the case of `COc1cc(Cl)cc(-c2nn(-c3cccc(NC(=O)Nc4cccc(C(F)(F)F)c4)c3)cc2-c2ccncc2)c1`, the growth is 13.9%.

As for `Cc1cnc(C=O)c2cccc([N+](=O)[O-])c12`, the growth was 86.8%.

`CCCCCCCCCCCCCC[n+]1ccccc1`: the growth is -41.8% (active).

In the case of `O=C(COCc1c(-c2ccccc2)no[n+]1[O-])Nc1nc(-c2ccc(Cl)cc2)cs1`, the growth was 100%.

In the case of `Nc1cc2c(cc1Cl)-c1ccc(Cl)cc1C2=O`, the growth was 93.1%.

`Cc1cc(C)c(C(=O)OC(C)CNC2CCCCC2)c(C)c1` (stereo not given): the growth was 100%.

Take `Cc1cccc2c1O/C(=C\c1ncc([N+](=O)[O-])n1C)C2=O`: the growth was -48.5% (active).

For `Nc1ncncc1-c1ccc(F)cc1`, the growth is 107%.

For the compound `NC(N)=NS(=O)(=O)c1ccc(Nc2ccc3nnc(-c4ccncc4)n3n2)cc1`, the growth is 94.6%.

`COc1cc2ccnc(C=O)c2cc1OC`: the growth was 77.8%.

For `Cc1ccc([P+](Cc2ccc([N+](=O)[O-])cc2)(c2ccc(C)cc2)c2ccc(C)cc2)cc1`, the growth was 67.6%.

Take `O=C(COc1ccc(-c2nc3ccccc3[nH]2)cc1)N=Nc1c(O)[nH]c2ccccc12`: the growth was 91.7%.

Regarding `COc1cc(CSc2nc3ccc(C)cc3c(=O)n2-c2ccccc2)cc(OC)c1OC`, the growth was 37%.

With `Cc1ccc(Cl)cc1Nc1nc(C(F)(F)F)ccc1C(=O)N/N=C/c1c(Cl)cccc1Cl`, the growth is 9.96% (active).

Consider `COc1ccc(-c2nc(SCC(=O)c3ccc(Br)cc3)[nH]c(=O)c2C#N)cc1`, for which the growth was 112%.

`O=NN(CC(=O)N/N=C/C=C\c1ccccc1)CC(=O)N/N=C/C=C/c1ccccc1`: the growth is 78.1%.

Turning to `CCc1nn2c(-c3ccccc3)c(-c3cc(OC)c(OC)c(OC)c3)nc2s1`, the growth was 88.1%.

With `CC(C)=C1CCC(C)C/C1=N\N=C(N)N` (stereo not given), the growth was 103%.

Turning to `O=C(O)c1ccccc1C(=O)c1cccc2c(F)cccc12`, the growth is 100%.

(Values after PubChem BioAssay (NCI).)
